± gives the standard deviation of the averaged measurements.

In this assay the test system is (4S)-cis-verbenol A-neuron OSN class. Kind of assay: net action potential response of A-neuron (blank-subtracted) (spikes/s (Hz)); higher = stronger excitation. The following applies: 10 µg on filter paper; neuron: A neuron (large spike amplitude). Here is the method:
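Single sensillum recordings from antennal olfactory sensilla of live adult Ips typographus. Each compound was 10 µg in paraffin oil on filter paper, delivered as a 0.5 s puff. Net response = spikes in the first 0.5 s of response minus the 0.5 s pre-stimulus count, doubled to give Hz, with blank response subtracted. Values are for the large-spike A-neuron class of each of seven sensillum types that co-house the lanierone B-neuron; N = 1-4 sensilla, averaged.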
For `CC(C)CCO` [3-Methyl-1-butanol], the “net action potential response” value came to 6 ± 7.2.
With `C=CC(C)(C)O` [2-Methyl-3-buten-2-ol], the “net action potential response” value is -4 ± 4.
Under `C=CC(=C)CC(O)C=C(C)C` (racemic) [(±)-Ipsdienol] stands -2.67 ± 2.3; under `C=C(C)[C@@H]1CC=C(C)CC1` [(-)-Limonene], 0.667 ± 8.1.
The result for `CC1=CCC(C(C)C)=CC1` [γ-Terpinene] reads -5.33 ± 4.2; that for `CC(=O)CC/C=C(\C)CCC=C(C)C` [Geranylacetone], 3.33 ± 6.1; that for `C=CC(=C)CCC=C(C)C` [Myrcene], 2 ± 4.
Regarding `CCCCCC=O` [Hexanal], the “net action potential response” value was found to be 0.667 ± 5.
As to `C=CC(=C)C[C@@H](O)CC(C)C` (racemic) [(±)-Ipsenol], the “net action potential response” value was 1.33 ± 4.2.
Consider `c1ccc2c(c1)CCO2` [2,3-Dihydrobenzofuran], for which the “net action potential response” value is 0 ± 2.
With `CCC(C)CO` (racemic) [(±)-2-Methyl-1-butanol], the “net action potential response” value is -1.33 ± 4.2.
`CC12CCC(CC1=O)C2(C)C` (racemic) [(±)-Camphor]: the “net action potential response” value was -2.67 ± 8.1.
For the compound `CC/C=C/CCO`, the “net action potential response” value is 2.67 ± 7.
Under `C=C(C)C1CC=C(C)C(=O)C1` (racemic) [(±)-Carvone] stands 2 ± 4.
